{
  "source": "PubChem BioAssay (Tox21)",
  "note": "Results filed as inconclusive are left out. Calls of active or inactive are those of the source. Calls come from the whole dose curve. Non-standard residues stand in square brackets, D forms with d. Residues, ends and D or L forms follow the SMILES beside them. *: point of attachment. Sta = CC(C)C[C@H](N)[C@@H](O)CC(=O)O; Isovaleryl = CC(C)CC(=O)*",
  "data": [
    {"experiment": "qHTS assay for small molecule agonists of the p53 signaling pathway - cell viability (AID 651633);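 note: p53RE-bla HCT reporter cells with a stable beta-lactamase p53 reporter; nearly all actives have a fitted effect of over 30% in size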", "conditions": "p53RE-bla HCT-116 viability, ATP luminescence, 16 h; series mostly up to 83.3 µM", "outline": "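Viability counter-read: CellTiter-Glo luminescence (30 min, room temperature) in the same p53RE-bla plates. These plates had been exposed to compounds for 16 h at 37 C.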", "values": [
      {"smiles": "COc1cnc(NS(=O)(=O)c2ccc(N)cc2)nc1", "outcome": "inactive"},
      {"smiles": "CCCCCCCCOCCC#N", "outcome": "inactive"},
      {"smiles": "NC[C@H]1O[C@H](O[C@H]2[C@H](O)[C@@H](O[C@H]3O[C@H](CO)[C@@H](O)[C@H](N)[C@H]3O)[C@H](N)C[C@@H]2N)[C@H](N)[C@@H](O)[C@@H]1O", "outcome": "inactive"},
      {"smiles": "C=CCOC(=O)CCCCCCCC", "outcome": "inactive"},
      {"smiles": "CC(C)(Sc1cc(C(C)(C)C)c(O)c(C(C)(C)C)c1)Sc1cc(C(C)(C)C)c(O)c(C(C)(C)C)c1", "outcome": "inactive"},
      {"smiles": "CC(=O)c1c(C)cc(C(C)(C)C)cc1C", "outcome": "inactive"},
      {"smiles": "Nc1cc(S(=O)(=O)O)ccc1O", "outcome": "inactive"},
      {"smiles": "O=C(O)Cc1ccccc1Oc1ccc(Cl)cc1Cl", "outcome": "inactive"},
      {"smiles": "CCCCCCCCC1CO1", "note": "(centres undefined)", "outcome": "inactive"},
      {"smiles": "N=C(N)N", "outcome": "inactive"},
      {"smiles": "COC(=O)c1ccc(C(=O)O)cc1", "outcome": "inactive"},
      {"smiles": "CC(C)CC(=O)N[C@H](C(=O)N[C@H](C(=O)N[C@@H](CC(C)C)[C@@H](O)CC(=O)N[C@@H](C)C(=O)N[C@@H](CC(C)C)[C@@H](O)CC(=O)O)C(C)C)C(C)C", "note": "(Isovaleryl-VV[Sta]A[Sta]-OH)", "outcome": "inactive"},
      {"smiles": "Cc1ccc(O)c([N+](=O)[O-])c1", "outcome": "inactive"},
      {"smiles": "Cc1ccc(NC(N)=O)cc1", "outcome": "inactive"},
      {"smiles": "CCOCCOCCOC(C)=O", "outcome": "inactive"},
      {"smiles": "CCCCCCCCCCCCCC(=O)OCC", "outcome": "inactive"},
      {"smiles": "C[C@@H]1CC[C@@]2(OC1)O[C@H]1C[C@H]3[C@@H]4CC[C@H]5C[C@@H](O)CC[C@]5(C)[C@H]4CC(=O)[C@]3(C)[C@H]1[C@@H]2C", "outcome": "inactive"},
      {"smiles": "CC(=O)Nc1ccc(S(=O)(=O)Nc2cc(C)on2)cc1", "outcome": "inactive"},
      {"smiles": "C=CCn1cc[n+](C)c1", "outcome": "inactive"},
      {"smiles": "CCCC[O][Al]([O]CCCC)[O]CCCC", "outcome": "inactive"},
      {"smiles": "CCOC(=O)CC", "outcome": "inactive"},
      {"smiles": "OCCC(F)(F)C(F)(F)C(F)(F)C(F)(F)C(F)(F)C(F)(F)F", "outcome": "inactive"},
      {"smiles": "C[n+]1ccccc1/C=N/O", "outcome": "inactive"},
      {"smiles": "c1coc(Cn2cccc2)c1", "outcome": "inactive"},
      {"smiles": "CCCCC(CC)COC(=O)CC#N", "note": "(centres undefined)", "outcome": "inactive"},
      {"smiles": "CC(C)c1cc(C(C)C)cc(C(C)C)c1", "outcome": "inactive"},
      {"smiles": "CCOC(=O)[C@H](CCc1ccccc1)N[C@H]1CS[C@H](c2cccs2)CN(CC(=O)O)C1=O", "outcome": "inactive"},
      {"smiles": "COc1cc(OC)cc(OC)c1", "outcome": "inactive"},
      {"smiles": "O=C(O)COc1ccc2ccccc2c1", "outcome": "inactive"},
      {"smiles": "Cc1cccc(N)n1", "outcome": "inactive"},
      {"smiles": "O=C(c1ccccc1)c1cccc(O)c1", "outcome": "inactive"},
      {"smiles": "CCCCCCCC(=O)N(C)C", "outcome": "inactive"},
      {"smiles": "CC/C=C\\CCOC(=O)c1ccccc1", "outcome": "inactive"},
      {"smiles": "CCCOc1ccc(C(=O)OCCN(CC)CC)cc1N", "outcome": "inactive"}
    ]}
  ]
}
